Laboratory results from PubChem BioAssay.
The source made the active and inactive calls.

Experiments:
[1] = tested on: Plasmodium falciparum Sir2 (PF13_0152, Sir2A); experiment: Plasmodium falciparum Sir2A binding compounds – biochemical, small-molecule microarray, 635 nm fluorescence, primary screen (AID 1098); settings: fluorescence 635 nm, higher = more signal;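 note: score merges spot fluorescence intensity with its signal-to-noise ratio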
[2] = probe aDKK1 binding to arrayed compounds – biochemical, biotinylated probe, 635/667 nm fluorescence, primary screen (AID 1099); settings: small-molecule microarray, higher = more signal;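 note: score merges 667nm spot fluorescence with signal to noise across triplicate slides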
[3] = probe aCHRDL2 binding to arrayed compounds – biochemical, biotinylated probe, 635/667 nm fluorescence, primary screen (AID 1100); settings: small-molecule microarray, higher = more signal
[4] = change in splice reporter luminescence, either direction, cell-based, HEK293, spliceosome inhibition project, primary screen (AID 1101); settings: HEK293 splicing luciferase reporter, 24 h, higher = more signal, called active from +8 up or from −8 down;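 note: HEK293 cells carrying a splicing-competent luciferase reporter gene; test concentration not given here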
[5] = target: Fibroblast growth factor 10 (Homo sapiens) (UniProt O15520); experiment: compounds binding fibroblast growth factor 10 – biochemical, small-molecule microarray, 635 nm fluorescence, primary screen (AID 1102); settings: FGF10 binding, fluorescence 635 nm, higher = more signal
Fibroblast growth factor 10 (Homo sapiens), sequence (O15520 whole entry, looked up): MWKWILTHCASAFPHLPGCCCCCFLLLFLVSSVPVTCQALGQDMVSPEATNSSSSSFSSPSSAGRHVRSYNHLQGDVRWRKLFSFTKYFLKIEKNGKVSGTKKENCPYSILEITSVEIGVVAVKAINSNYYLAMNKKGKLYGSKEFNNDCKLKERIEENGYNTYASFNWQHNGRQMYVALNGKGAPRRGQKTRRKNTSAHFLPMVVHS

[6] = tested on: glycogen synthase kinase-3 (GSK3A per assay name; protocol says GSK3B); experiment: compounds binding glycogen synthase kinase-3 – biochemical, small-molecule microarray, 635 nm fluorescence, GSK3A, primary screen (AID 1103); settings: fluorescence 635 nm, higher = more signal; note: the record names both GSK3A and GSK3B
[7] = target: Epidermal growth factor receptor (Homo sapiens) (UniProt P00533); experiment: compounds binding epidermal growth factor receptor – biochemical, small-molecule microarray, 635 nm fluorescence, primary screen (AID 1104); settings: EGFR binding, higher = more signal;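 note: score merges 667 nm emission intensity with spot signal to noise over triplicate slides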
Epidermal growth factor receptor (Homo sapiens), sequence (P00533 whole entry, looked up): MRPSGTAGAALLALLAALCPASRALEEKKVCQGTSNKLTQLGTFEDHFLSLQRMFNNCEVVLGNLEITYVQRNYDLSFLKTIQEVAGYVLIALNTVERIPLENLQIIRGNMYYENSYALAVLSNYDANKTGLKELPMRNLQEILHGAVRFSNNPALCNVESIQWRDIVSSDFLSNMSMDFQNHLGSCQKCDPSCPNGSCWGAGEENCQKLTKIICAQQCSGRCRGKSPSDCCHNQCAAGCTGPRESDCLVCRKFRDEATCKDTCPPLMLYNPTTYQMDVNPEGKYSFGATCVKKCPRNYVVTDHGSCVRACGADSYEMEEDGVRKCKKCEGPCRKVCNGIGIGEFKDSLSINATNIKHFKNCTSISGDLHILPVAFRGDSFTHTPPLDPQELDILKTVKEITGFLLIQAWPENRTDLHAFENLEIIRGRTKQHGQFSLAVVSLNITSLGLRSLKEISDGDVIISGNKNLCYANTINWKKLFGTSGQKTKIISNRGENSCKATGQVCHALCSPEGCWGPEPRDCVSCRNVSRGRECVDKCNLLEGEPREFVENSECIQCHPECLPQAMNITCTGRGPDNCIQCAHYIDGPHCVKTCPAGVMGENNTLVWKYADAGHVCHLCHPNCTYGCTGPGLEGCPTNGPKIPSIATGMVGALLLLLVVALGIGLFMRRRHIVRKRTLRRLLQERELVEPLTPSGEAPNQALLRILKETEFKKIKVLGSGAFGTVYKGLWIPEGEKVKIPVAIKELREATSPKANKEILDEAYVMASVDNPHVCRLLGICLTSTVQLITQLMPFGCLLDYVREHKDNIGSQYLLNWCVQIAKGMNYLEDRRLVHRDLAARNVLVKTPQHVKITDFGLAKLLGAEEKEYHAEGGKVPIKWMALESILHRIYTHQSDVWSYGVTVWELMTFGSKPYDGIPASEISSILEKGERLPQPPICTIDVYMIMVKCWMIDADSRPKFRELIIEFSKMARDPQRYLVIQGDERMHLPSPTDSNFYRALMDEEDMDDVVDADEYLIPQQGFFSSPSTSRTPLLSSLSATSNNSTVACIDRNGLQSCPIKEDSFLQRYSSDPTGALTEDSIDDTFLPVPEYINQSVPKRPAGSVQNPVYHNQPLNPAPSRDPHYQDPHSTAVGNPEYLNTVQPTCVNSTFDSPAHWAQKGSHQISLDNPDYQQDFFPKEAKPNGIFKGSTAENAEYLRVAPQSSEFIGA

[8] = target: Follistatin-related protein 3 (Homo sapiens) (UniProt O95633); experiment: compounds binding follistatin-related protein 3 – biochemical, small-molecule microarray, 635 nm fluorescence, primary screen (AID 1105); settings: FSTL3 binding, higher = more signal;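 note: score merges emission near 667 nm and signal to noise per printed spot across three slides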
Follistatin-related protein 3 (Homo sapiens), sequence (O95633 whole entry, looked up): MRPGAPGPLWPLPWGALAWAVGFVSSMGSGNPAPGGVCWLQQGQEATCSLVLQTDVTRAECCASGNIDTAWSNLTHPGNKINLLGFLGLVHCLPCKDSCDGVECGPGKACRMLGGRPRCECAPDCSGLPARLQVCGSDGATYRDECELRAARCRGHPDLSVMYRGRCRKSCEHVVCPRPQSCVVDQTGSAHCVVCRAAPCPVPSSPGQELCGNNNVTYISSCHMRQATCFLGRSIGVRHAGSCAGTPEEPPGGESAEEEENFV

[9] = target: Dickkopf-related protein 1 (Homo sapiens) (UniProt O94907); experiment: small molecules binding DKK1 protein – biochemical, small-molecule microarray, 635 nm fluorescence scan, primary screen (AID 1106); settings: higher = more signal;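 note: score merges emission near 667 nm with signal to noise over three replicate slides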
Dickkopf-related protein 1 (Homo sapiens), sequence (O94907 whole entry, looked up): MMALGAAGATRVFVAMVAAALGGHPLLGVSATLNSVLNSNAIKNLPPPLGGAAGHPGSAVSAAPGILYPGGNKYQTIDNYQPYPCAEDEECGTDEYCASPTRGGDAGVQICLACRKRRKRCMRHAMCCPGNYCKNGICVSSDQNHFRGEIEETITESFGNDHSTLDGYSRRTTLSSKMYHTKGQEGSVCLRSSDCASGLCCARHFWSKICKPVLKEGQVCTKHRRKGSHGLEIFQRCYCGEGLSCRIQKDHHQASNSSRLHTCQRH

[10] = tested on: Inhibin beta A chain (activin A); experiment: small molecules binding activin A – biochemical, small-molecule microarray, 635 nm fluorescence scan, primary screen (AID 1107); settings: INHBA, higher = more signal;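 note: mouse activin A protein probed at 4.33 µg/mL on printed slides; score merges bound-protein fluorescence near 667 nm with spot signal-to-noise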
[11] = tested on: Human papillomavirus type 1a protein E7 (residues 44-93); experiment: small molecules binding HPV E7 44-93 – biochemical, small-molecule microarray, residues 44-93, 635 nm fluorescence, primary screen (AID 1108); settings: fluorescence 635 nm, higher = more signal;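 note: E7 fragment applied at 1 µg/mL in TBST for 1 h at 4 C; score combines spot fluorescence with its signal to noise ratio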
[12] = hepatitis C replication reporter changes, two-sided – Huh7 cells, luciferase reporter, HCV replication inhibitor project, primary screen (AID 1109); settings: Huh7 HCV replicon luciferase reporter, 48 h; higher = more signal;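 note: huh7 hepatoma cells harbouring a luciferase neomycin HCV replicon reporter; luciferase luminescence as measure of HCV replicon replication; test concentration not given here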
[13] = target: Left-right determination factor 2 (Homo sapiens) (UniProt O00292); experiment: small molecules binding LEFTY2 protein – biochemical, small-molecule microarray, 635 nm fluorescence scan, primary screen (AID 1110); settings: higher = more signal
Left-right determination factor 2 (Homo sapiens), sequence (O00292 whole entry, looked up): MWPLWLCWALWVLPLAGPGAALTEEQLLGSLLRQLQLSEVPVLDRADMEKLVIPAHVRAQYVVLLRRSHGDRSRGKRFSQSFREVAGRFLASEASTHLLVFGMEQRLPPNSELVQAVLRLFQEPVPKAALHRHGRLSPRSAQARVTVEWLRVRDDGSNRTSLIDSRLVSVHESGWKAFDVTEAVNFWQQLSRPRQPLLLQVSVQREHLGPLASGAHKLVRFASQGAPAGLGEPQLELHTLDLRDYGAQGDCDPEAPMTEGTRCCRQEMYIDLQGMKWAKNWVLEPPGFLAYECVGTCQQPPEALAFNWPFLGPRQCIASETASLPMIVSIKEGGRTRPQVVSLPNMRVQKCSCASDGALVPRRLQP

[14] = target: Calmodulin-1 (Homo sapiens) (UniProt P0DP23); experiment: small molecules binding calmodulin-1 with EGTA – biochemical, small-molecule microarray, Cy5-labelled CALM1, profiling panel (AID 1111); settings: Cy5-CALM1 binding fluorescence, higher = more signal;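 note: labelled calmodulin applied in Tris saline Tween buffer holding calcium plus EGTA and DTT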
[15] = target: Calmodulin-1 (Homo sapiens) (UniProt P0DP23); experiment: small molecules binding Ca-loaded calmodulin-1 – biochemical, small-molecule microarray, Cy5-labelled CALM1, plus calcium, artefact control for SMM control-protein annotation, profiling panel (AID 1112); settings: Cy5-CALM1 binding fluorescence, higher = more signal;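 note: score merges spot fluorescence with signal to noise from triplicate slides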
[16] = probe aWnt5a binding to arrayed compounds – biochemical, biotinylated probe, 635/667 nm fluorescence, primary screen (AID 1113); settings: small-molecule microarray, higher = more signal;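 note: score merges 667 nm fluorescence intensity with signal-to-noise per printed feature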
[17] = probe aShh binding to arrayed compounds – biochemical, biotinylated probe, 635/667 nm fluorescence, primary screen (AID 1114); settings: small-molecule microarray, higher = more signal;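 note: probe is biotin-labelled aShh protein from a stem cell growth factor screen; measures binding of labelled protein to compounds printed on the slide; score merges feature fluorescence at 667 nm with signal-to-noise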
[18] = probe aNog binding to arrayed compounds – biochemical, biotinylated probe, 635/667 nm fluorescence, primary screen (AID 1115); settings: small-molecule microarray, higher = more signal;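 note: probe is biotinylated aNog protein used at 0.15 µg/mL for 1 h at 4 C; z-score combines 667 nm fluorescence of each spot with its signal to noise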
[19] = target: Torsin-1A-interacting protein 1 (Homo sapiens) (UniProt Q5JTV8); experiment: compound microarray binding of lysate hLAP1 – cell lysate, small-molecule microarray, COS7 lysate, 635/667 nm fluorescence, primary screen (AID 1116); settings: 635 nm fluorescence, higher = more signal
Torsin-1A-interacting protein 1 (Homo sapiens), sequence (Q5JTV8 whole entry, looked up): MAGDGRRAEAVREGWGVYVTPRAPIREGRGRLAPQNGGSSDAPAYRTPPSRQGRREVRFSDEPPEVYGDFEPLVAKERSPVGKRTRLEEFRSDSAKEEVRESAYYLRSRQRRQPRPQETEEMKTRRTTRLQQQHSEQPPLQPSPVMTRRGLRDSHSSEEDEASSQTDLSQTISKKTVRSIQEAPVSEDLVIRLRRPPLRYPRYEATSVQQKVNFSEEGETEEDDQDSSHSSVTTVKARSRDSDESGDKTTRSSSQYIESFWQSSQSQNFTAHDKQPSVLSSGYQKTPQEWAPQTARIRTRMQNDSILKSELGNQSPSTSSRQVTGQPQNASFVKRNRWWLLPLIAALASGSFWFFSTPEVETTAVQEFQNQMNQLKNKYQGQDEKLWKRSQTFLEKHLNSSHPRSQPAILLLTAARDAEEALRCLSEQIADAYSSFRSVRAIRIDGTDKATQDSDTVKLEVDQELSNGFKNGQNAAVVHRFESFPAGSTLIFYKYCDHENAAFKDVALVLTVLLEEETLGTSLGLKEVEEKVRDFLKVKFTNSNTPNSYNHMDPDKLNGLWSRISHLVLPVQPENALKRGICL

[20] = target: Alpha-bungarotoxin (Bungarus multicinctus) (UniProt P60615); experiment: compounds binding labelled alpha-BTX control protein – biochemical, small-molecule microarray, Alexa647 label, 635/667 nm fluorescence, artefact control for SMM control protein annotation, profiling panel (AID 1117); settings: alpha-BTX-A647 binding fluorescence, higher = more signal
Alpha-bungarotoxin (Bungarus multicinctus), sequence (P60615 whole entry, looked up): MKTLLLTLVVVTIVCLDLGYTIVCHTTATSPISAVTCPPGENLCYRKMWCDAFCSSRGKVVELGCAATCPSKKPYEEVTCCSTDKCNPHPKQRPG

SMILES	composite z-score [1]	composite z-score [2]	composite z-score [3]	z-score [4]	composite z-score [5]	composite z-score [6]	composite z-score [7]	composite z-score [8]	composite z-score [9]	composite z-score [10]	composite z-score [11]	z-score [12]	composite z-score [13]	composite z-score [14]	composite z-score [15]	composite z-score [16]	composite z-score [17]	composite z-score [18]	composite z-score [19]	composite z-score [20]
O=C1O[C@@H](c2ccccc2)[C@@H](c2ccccc2)N2[C@@H](c3ccc(OCCO)cc3)[C@]3(C(=O)Nc4ccc(C#CCCO)cc43)[C@@H](C(=O)N3CCN(c4ncccn4)CC3)[C@H]12	1.13	0.0868	0.319	0.952 (inactive)	1.19	0.935	0.16	1.07	0.116	0.666	1.44	-0.347	0.669	0.732	0.073	0.0115	0.151	-0.601	0.842	1.75
COCCOC(=O)N1C(=O)[C@@]2(c3cc(C#CCCO)ccc31)[C@H](C(=O)N1CCCCCCC1)[C@H]1C(=O)O[C@H](c3ccccc3)[C@H](c3ccccc3)N1[C@@H]2c1ccc(O)cc1	1.46	1.53	1.19	-1.15 (inactive)	0.494	1.28	0.292	1.3	0.4	1.27	1.02	-1.18	0.383	2.14	0.719	0.0775	0.814	0.916	2.56	1.45
C[C@H]1NC(=O)[C@@H](C)NC(=O)[C@@]23C(=O)N[C@@H](Cc4ccccc4)C2[C@H](C)[C@@]2(C)O[C@H]2C3/C=C/C/C=C\CNC1=O (stereo not given in full)	1.66	-0.581	-0.781	-0.697 (inactive)	0.14	0.0002	0.0021	0.171	0.422	1.28	-0.569	-0.175	0.182	-0.809	-1.32	-0.0758	-0.221	-0.0684	-0.485	0.393
CCOC(=O)C[C@H]1[C@H](OC(=O)c2cc3ccccc3oc2=O)[C@@H](NC(=O)C2CCCCC2)c2cc(OCCCO)ccc2N1C(=O)c1ccc2ccccc2n1	0.631	-0.245	-0.273	-0.34 (inactive)	0.68	0.413	0.258	1.08	0.493	0.304	1.03	-0.26	0.4	0.242	-0.137	-0.0721	0.225	-0.188	0.767	0.131
COCCCNC(=O)[C@@]1(c2ccc([N+](=O)[O-])cc2)CC(=O)N(C2CCCCC2)[C@@H]1c1ccc(CO)cc1	-0.463	-0.86	-0.67	-0.748 (inactive)	0.316	0.296	-0.0545	-0.186	-0.296	-0.395	0.361	-0.558	-0.256	-0.702	-0.762	-0.418	-0.8	-0.811	-0.218	-0.374
COC(=O)c1ccc(C#CC(NP(=O)(c2ccccc2)c2ccccc2)c2ccccc2)cc1 (stereo not given)	-0.179	1.2	1.38	5.42 (inactive)	0.847	-0.245	1.77	1.7	0.567	1.76	1.39	-0.173	-0.34	1.92	0.863	0.0381	-0.519	1.59	0.403	2.89
CCC(=O)[C@]12O[C@@]3([C@@H]4C(=O)OCC[C@@H]41)N(Cc1ccccc1)C(C)=C(C(=O)OC)[C@@H](c1ccccc1)N3C2=O	0.401	-0.393	-0.314	-1.15 (inactive)	0.0848	-0.588	-0.0835	-0.782	-0.0297	1.47	-2.88	0.286	0.271	-0.146	-0.0047	-0.16	-0.0653	-0.196	-0.398	-0.621
CC(C)(C)OC(=O)CC[C@]1(C(=O)N2CCCCC2)N=C(c2ccc(OCCCO)cc2)O[C@H]1c1ccccc1	1.73	0.464	0.56	-0.767 (inactive)	1.2	1.29	0.494	1.37	0.691	0.556	1.37	-1.66	0.538	1.68	-0.0194	0.0919	-0.138	0.248	1.89	2.02
O=C1OCC=C[C@H]2OC34C=CCN(Cc5ccccc5)C(=O)[C@H]3N(CCCCCO)C(=O)[C@@H]4[C@@H]12 (stereo not given in full)	1.41	-0.212	0.528	-1.45 (inactive)	-0.606	-0.447	-1.36	-0.647	-1.01	0.18	-0.646	-0.615	-1.84	-0.398	1.08	-0.169	-0.138	0.161	-0.328	-1.52
COCCOC(=O)N1C(=O)[C@@]2(c3cc(C#CC4=CCCCC4)ccc31)[C@H](C(=O)NC[C@H](O)c1ccccc1)[C@H]1C(=O)O[C@H](c3ccccc3)[C@H](c3ccccc3)N1[C@@H]2c1ccc(OCCO)cc1	0.915	-0.18	0.226	-0.718 (inactive)	1.29	1.28	0.483	1.37	0.817	0.49	1.41	-2.08	0.537	0.774	-0.206	0.0115	-0.279	0.165	1	1.28
CO[C@H]1O[C@H](CO)[C@@H](OC(=O)Nc2ccc(Oc3ccccc3)cc2)[C@H](OC(=O)Nc2ccccc2-c2ccccc2)[C@H]1OC(=O)Nc1ccccc1-c1ccccc1	1.35	0.542	0.748	2.76 (inactive)	1.14	1.34	0.528	1.36	0.538	0.187	0.383	-3.97	0.975	2.09	-0.107	0.0676	0.11	0.786	1.77	2.98
